According to PubChem BioAssay (EPA / NIEHS):
Active and inactive are the calls of the source. How the source made its calls: active means hit-call score of the fitted dose curve at least 0.9, where 1 is the maximum; inactive means score below 0.9.

Assays:
Conditions in all cases: mRNA level, 48 h; actives raise or lower the signal
[1] = read-out: Early growth response protein 1 (EGR1) transcription factor, EGR1 (gene 1958); test: LTEA_HepaRG_EGR1: Life Technologies and Expression Analysis (LTEA) Assay for Early growth response protein 1 (EGR1) transcription factor using HepaRG (AID 2283490)
In short: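 HepaRG, 48 h exposure, 8-pt half-log series from 100 uM, 0.5% DMSO vehicle; EGR1 transcript by TaqMan qRT-PCR (Fluidigm array), housekeeping-normalized; bidirectional fit relative to DMSO baseline.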

[2] = read-out: Ezrin (EZR), EZR (gene 7430); test: LTEA_HepaRG_EZR: Life Technologies and Expression Analysis (LTEA) Assay for Ezrin (EZR) using HepaRG (AID 2283491)
In short: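 EZR transcript levels came from Fluidigm qRT-PCR and were normalized to three housekeeping genes after 48 h chemical exposure of HepaRG cells. Dosing used an 8-point half-log series with a 100 uM top concentration in 0.5% DMSO, tested in duplicate; both directions were fitted versus vehicle.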

[3] = read-out: Cytochrome P450 3A7 (Homo sapiens) (UniProt P24462); test: LTEA_HepaRG_CYP3A7: Life Technologies and Expression Analysis (LTEA) Assay for CYP3A7 using HepaRG (AID 2283492)
In short: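 Cells were thawed, plated, cultured 48 h, then treated for a further 48 h with chemicals (eight-point half-log series from 100 uM, 0.5% DMSO). RNA was isolated and CYP3A7 expression quantified by qRT-PCR normalised to ACTB, GAPDH and POLR2A.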

[4] = read-out: CYP3A5 (gene 1577); test: LTEA_HepaRG_CYP3A5: Life Technologies and Expression Analysis (LTEA) Assay for CYP3A5 using HepaRG (AID 2283493)
In short: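 mRNA levels were quantified by qRT-PCR on Fluidigm arrays and normalized to three housekeeping genes. Differentiated HepaRG cells received 48 h exposure (top 100 uM, half-log steps, 0.5% DMSO vehicle, duplicate); bidirectional fitting versus DMSO.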

[5] = read-out: Fatty Acid-Binding Protein 1 (FABP1), FABP1 (gene 2168); test: LTEA_HepaRG_FABP1: Life Technologies and Expression Analysis (LTEA) Assay for Fatty Acid-Binding Protein 1 (FABP1) using HepaRG (AID 2283494)
In short: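 qRT-PCR readout of FABP1 transcript (normalized to three housekeeping genes) after 48 h chemical exposure of HepaRG cells; eight concentrations, half-log steps, max 100 uM, 0.5% DMSO vehicle; gain or loss fitted relative to DMSO baseline.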

[6] = read-out: Cytochrome P450 4A22 (Homo sapiens) (UniProt Q5TCH4); test: LTEA_HepaRG_CYP4A22: Life Technologies and Expression Analysis (LTEA) Assay for Cytochrome P450 4A22 (CYP4A22) using HepaRG (AID 2283495)
In short: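 Cryopreserved HepaRG cells, plated and cultured 48 h, then switched to serum-free induction medium and treated 48 h (duplicates, up to 100 uM, half-log steps, 0.5% DMSO). Expression change of CYP4A22 was fitted bidirectionally against vehicle.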

[7] = read-out: Cytochrome P450 7A1 (Homo sapiens) (UniProt P22680); test: LTEA_HepaRG_CYP7A1: Life Technologies and Expression Analysis (LTEA) Assay for Cytochrome P450 7A1 (CYP7A1) using HepaRG (AID 2283496)
In short: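 HepaRG, 48 h exposure, 8-pt half-log series from 100 uM, 0.5% DMSO vehicle, duplicates. Readout: TaqMan qRT-PCR mRNA vs three housekeeping genes; bidirectional curve fit against DMSO baseline.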

[8] = read-out: Glutathione S-Transferase (GSTA2), GSTA2 (gene 2939); test: LTEA_HepaRG_GSTA2: Life Technologies and Expression Analysis (LTEA) Assay for Glutathione S-Transferase (GSTA2) using HepaRG (AID 2283497)
In short: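 qRT-PCR readout of GSTA2 transcript, normalized to three housekeeping genes, fitted bidirectionally against 0.5% DMSO baseline. Differentiated HepaRG cells received compound for 48 h at 8 concentrations (top 100 uM, half-log steps).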

[9] = read-out: growth arrest and DNA damage 45 (GADD45G), GADD45G (gene 10912); test: LTEA_HepaRG_GADD45G: Life Technologies and Expression Analysis (LTEA) Assay for growth arrest and DNA damage 45 (GADD45G) using HepaRG (AID 2283499)
In short: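 Human hepatic HepaRG line treated 48 h with chemicals (eight concentrations, half-log steps from 100 uM); transcript induction or repression of GADD45G scored by qRT-PCR versus DMSO vehicle.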

[10] = read-out: Glutamate-cysteine ligase regulatory (GCLM), GCLM (gene 2730); test: LTEA_HepaRG_GCLM: Life Technologies and Expression Analysis (LTEA) Assay for Glutamate-cysteine ligase regulatory (GCLM) using HepaRG (AID 2283500)
In short: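 GCLM expression quantified by qRT-PCR, normalized to three housekeeping genes, after 48 h chemical treatment of HepaRG cells in duplicate at 8 concentrations (top 100 uM, half-log steps, 0.5% DMSO). Changes fitted both directions against vehicle.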

[11] = read-out: Glutathione S-transferase M3 (GSTM3), GSTM3 (gene 2947); test: LTEA_HepaRG_GSTM3: Life Technologies and Expression Analysis (LTEA) Assay for Glutathione S-transferase M3 (GSTM3) using HepaRG (AID 2283501)
In short: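 Changes in GSTM3 expression, an oxidative-stress marker, were scored by bidirectional curve fitting against 0.5% DMSO vehicle. Human HepaRG cultures received chemicals for 48 h in duplicate, highest concentration 100 uM with half-log dilutions.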

[12] = read-out: Heat shock 70 kDa protein 1 (HSPA1A), gene 3303; test: LTEA_HepaRG_HSPA1A: Life Technologies and Expression Analysis (LTEA) Assay for Heat shock 70 kDa protein 1 (HSPA1A) using HepaRG (AID 2283502)
In short: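 HSPA1A expression measured by qRT-PCR with ACTB/GAPDH/POLR2A normalization; curves fitted in both directions relative to DMSO vehicle. Exposure: 48 h in HepaRG cells, duplicate 8-point half-log series from 100 uM, 0.5% DMSO, serum-free induction medium.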

[13] = read-out: Hypoxia-inducible factor 1-alpha (Homo sapiens) (UniProt Q16665); test: LTEA_HepaRG_HIF1A: Life Technologies and Expression Analysis (LTEA) Assay for Hypoxia-inducible factor 1 (HIF1A) Trancription factor using HepaRG (AID 2283503)
In short: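 HIF1A transcript level read by qRT-PCR (ACTB, GAPDH, POLR2A normalization) after 48 h chemical exposure of HepaRG cultures. Eight half-log concentrations, top 100 uM, 0.5% DMSO vehicle, duplicates; bidirectional curve fit against DMSO baseline.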

[14] = read-out: 3-Hydroxy-3-Methylglutaryl-CoA Synthase 2 (HMGCS2), HMGCS2 (gene 3158); test: LTEA_HepaRG_HMGCS2: Life Technologies and Expression Analysis (LTEA) Assay for 3-Hydroxy-3-Methylglutaryl-CoA Synthase 2 (HMGCS2) using HepaRG (AID 2283504)
In short: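 Expression of HMGCS2 in human HepaRG liver cells is measured by qRT-PCR 48 h after dosing (highest 100 uM, half-log series, 0.5% DMSO). Values come from bidirectional concentration-response fitting with DMSO as baseline.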

[15] = read-out: HGF (gene 3082); test: LTEA_HepaRG_HGF: Life Technologies and Expression Analysis (LTEA) Assay for Hepatocyte Growth Facto (HGF) using HepaRG (AID 2283505)
In short: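 Gain or loss of HGF mRNA in human HepaRG liver cells after 48 h chemical exposure; eight concentrations up to 100 uM with 0.5% DMSO vehicle, quantified by TaqMan qRT-PCR.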

[16] = read-out: Insulin Like Growth Factor 1 (IGF1), IGF1 (gene 3479); test: LTEA_HepaRG_IGF1: Life Technologies and Expression Analysis (LTEA) Assay for Insulin Like Growth Factor 1 (IGF1) using HepaRG (AID 2283506)
In short: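 Expression measured by TaqMan qRT-PCR on a Fluidigm array, with three housekeeping genes for normalisation, after 48 h treatment of HepaRG cells. Top concentration 100 uM with half-log steps, 0.5% DMSO vehicle, bidirectional fit.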

[17] = read-out: Intercellular Adhesion Molecule 1 (ICAM1), ICAM1 (gene 3383); test: LTEA_HepaRG_ICAM1: Life Technologies and Expression Analysis (LTEA) Assay for Intercellular Adhesion Molecule 1 (ICAM1) using HepaRG (AID 2283507)
In short: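 Gain or loss of transcript in HepaRG hepatic cells is quantified by qRT-PCR after 48 h chemical exposure (up to 100 uM, half-log steps), with DMSO as baseline.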

[18] = read-out: Insulin-like growth factor-binding protein 1 (IGFBP1), IGFBP1 (gene 3484); test: LTEA_HepaRG_IGFBP1: Life Technologies and Expression Analysis (LTEA) Assay for Insulin-like growth factor-binding protein 1 (IGFBP1) using HepaRG (AID 2283508)
In short: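 mRNA induction or loss was quantified by qRT-PCR after 48 h chemical exposure of human HepaRG cells, with 0.5% DMSO as vehicle and baseline. Concentration-response over eight points up to 100 uM.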

[19] = read-out: Interleukin 6 (IL6), IL6 (gene 3569); test: LTEA_HepaRG_IL6: Life Technologies and Expression Analysis (LTEA) Assay for Interleukin 6 (IL6) using HepaRG (AID 2283509)
In short: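 qRT-PCR read-out of IL6 transcript, normalized to three housekeeping genes, after 48 h chemical exposure of HepaRG cells; 8-point half-log series, top 100 uM, 0.5% DMSO vehicle. Bidirectional curve fitting against DMSO baseline.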

[20] = read-out: Interleukin 6 Receptor (IL6R), IL6R (gene 3570); test: LTEA_HepaRG_IL6R: Life Technologies and Expression Analysis (LTEA) Assay for Interleukin 6 Receptor (IL6R) using HepaRG (AID 2283510);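 on AC50: differentiated human HepaRG liver cells in serum-free induction medium; TaqMan qRT-PCR signal normalized to ACTB GAPDH and POLR2A housekeeping genes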
In short: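 IL6R transcript level by qRT-PCR after 48 h chemical exposure (8-point, half-log, max 100 uM, 0.5% DMSO vehicle) of HepaRG cells in serum-free induction medium. Normalized to three housekeeping genes; curves fitted in both directions relative to DMSO.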

Measured: AC50

Chain of Hypoxia-inducible factor 1-alpha (Homo sapiens) (Q16665 whole entry, looked up): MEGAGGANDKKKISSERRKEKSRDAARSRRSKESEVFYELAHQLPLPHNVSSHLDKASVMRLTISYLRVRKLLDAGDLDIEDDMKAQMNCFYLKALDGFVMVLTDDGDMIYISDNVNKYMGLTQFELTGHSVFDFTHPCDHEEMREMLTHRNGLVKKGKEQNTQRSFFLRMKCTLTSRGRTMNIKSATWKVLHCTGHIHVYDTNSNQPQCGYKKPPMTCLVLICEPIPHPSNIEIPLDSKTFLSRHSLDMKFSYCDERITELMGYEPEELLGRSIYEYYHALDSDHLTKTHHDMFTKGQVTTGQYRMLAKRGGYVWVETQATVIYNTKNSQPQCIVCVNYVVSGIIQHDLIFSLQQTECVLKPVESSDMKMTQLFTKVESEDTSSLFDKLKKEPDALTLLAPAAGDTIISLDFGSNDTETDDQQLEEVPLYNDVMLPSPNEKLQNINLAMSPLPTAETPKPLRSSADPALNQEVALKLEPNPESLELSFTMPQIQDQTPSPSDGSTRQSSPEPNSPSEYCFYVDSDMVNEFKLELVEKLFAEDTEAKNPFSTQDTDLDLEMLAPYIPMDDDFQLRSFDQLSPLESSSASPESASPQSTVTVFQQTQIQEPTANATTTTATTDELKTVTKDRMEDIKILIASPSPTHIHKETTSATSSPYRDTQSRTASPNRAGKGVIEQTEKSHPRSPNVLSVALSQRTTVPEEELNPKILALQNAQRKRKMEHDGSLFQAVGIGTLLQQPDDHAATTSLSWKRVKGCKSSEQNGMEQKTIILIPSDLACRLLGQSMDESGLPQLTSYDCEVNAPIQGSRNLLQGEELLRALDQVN
Chain of Cytochrome P450 3A7 (Homo sapiens) (P24462 whole entry, looked up): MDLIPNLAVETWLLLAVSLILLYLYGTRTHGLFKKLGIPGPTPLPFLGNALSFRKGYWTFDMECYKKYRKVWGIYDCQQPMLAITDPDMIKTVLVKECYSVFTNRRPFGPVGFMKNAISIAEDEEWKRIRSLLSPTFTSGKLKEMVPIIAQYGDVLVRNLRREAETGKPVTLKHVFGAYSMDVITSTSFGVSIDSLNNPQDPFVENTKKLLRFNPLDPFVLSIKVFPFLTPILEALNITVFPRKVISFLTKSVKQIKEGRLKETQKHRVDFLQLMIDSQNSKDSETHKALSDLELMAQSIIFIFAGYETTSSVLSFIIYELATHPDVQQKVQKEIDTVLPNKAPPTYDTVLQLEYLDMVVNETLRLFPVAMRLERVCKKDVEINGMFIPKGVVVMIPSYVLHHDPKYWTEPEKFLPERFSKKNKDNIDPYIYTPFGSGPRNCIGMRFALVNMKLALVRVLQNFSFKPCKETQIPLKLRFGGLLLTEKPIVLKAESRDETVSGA

CCCCCCCCCCCCCCC
active: [3] 14.9 µM
inactive: all other assays above

CCCCCCCCCCCCOS(=O)(=O)O
active: [5] 87.6 µM | [12] 50 µM | [14] 86.6 µM | [18] 79.1 µM | [20] 93.1 µM
not listed: [3] | [6] | [7] | [8] | [16]
inactive: all other assays above

CC(=O)Nc1ccc(O)cc1
not listed: [13] | [15]
inactive: all other assays above

CN(Cc1cnc2nc(N)nc(N)c2n1)c1ccc(C(=O)N[C@@H](CCC(=O)O)C(=O)O)cc1
active: [1] 0.121 µM | [4] 0.0985 µM | [5] 0.322 µM | [7] 0.233 µM | [8] 0.264 µM
not listed: [12] | [13]
inactive: all other assays above

CN(C)CCOC(c1ccccc1)c1ccccc1
not listed: [3] | [4] | [6] | [7] | [13]
inactive: all other assays above

CCC(C)c1ccccc1O (stereo unspecified)
not listed: [13]
inactive: all other assays above

CCCCC=O
inactive: all assays above

CCCCc1oc2ccccc2c1C(=O)c1cc(I)c(OCCN(CC)CC)c(I)c1
inactive: [15] | [20]
active: [1] 61 µM | [2] 58.2 µM | [5] 69.9 µM | [8] 59 µM | [9] 55.1 µM | [10] 61.8 µM | [11] 37.8 µM | [12] 60 µM | [13] 64.5 µM | [14] 61.6 µM | [16] 46.2 µM | [17] 59.5 µM | [18] 54 µM | [19] 61.9 µM
